Experimental findings from publication PMC4336329 (PLoS ONE, 2015) are described below.

The structures appear in SMILES notation. Screen size: about 310,000 compounds; about 14,000 (4.5%) showed an effect of 50% or more. Effects have a minus sign here. The full list was thinned out, with strong results kept by preference.
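Also: peak tail current of the secondary pulse compared with the same well before compound.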

human ether-à-go-go-related gene (hERG) potassium channel, sequence (Q12809 whole entry, looked up): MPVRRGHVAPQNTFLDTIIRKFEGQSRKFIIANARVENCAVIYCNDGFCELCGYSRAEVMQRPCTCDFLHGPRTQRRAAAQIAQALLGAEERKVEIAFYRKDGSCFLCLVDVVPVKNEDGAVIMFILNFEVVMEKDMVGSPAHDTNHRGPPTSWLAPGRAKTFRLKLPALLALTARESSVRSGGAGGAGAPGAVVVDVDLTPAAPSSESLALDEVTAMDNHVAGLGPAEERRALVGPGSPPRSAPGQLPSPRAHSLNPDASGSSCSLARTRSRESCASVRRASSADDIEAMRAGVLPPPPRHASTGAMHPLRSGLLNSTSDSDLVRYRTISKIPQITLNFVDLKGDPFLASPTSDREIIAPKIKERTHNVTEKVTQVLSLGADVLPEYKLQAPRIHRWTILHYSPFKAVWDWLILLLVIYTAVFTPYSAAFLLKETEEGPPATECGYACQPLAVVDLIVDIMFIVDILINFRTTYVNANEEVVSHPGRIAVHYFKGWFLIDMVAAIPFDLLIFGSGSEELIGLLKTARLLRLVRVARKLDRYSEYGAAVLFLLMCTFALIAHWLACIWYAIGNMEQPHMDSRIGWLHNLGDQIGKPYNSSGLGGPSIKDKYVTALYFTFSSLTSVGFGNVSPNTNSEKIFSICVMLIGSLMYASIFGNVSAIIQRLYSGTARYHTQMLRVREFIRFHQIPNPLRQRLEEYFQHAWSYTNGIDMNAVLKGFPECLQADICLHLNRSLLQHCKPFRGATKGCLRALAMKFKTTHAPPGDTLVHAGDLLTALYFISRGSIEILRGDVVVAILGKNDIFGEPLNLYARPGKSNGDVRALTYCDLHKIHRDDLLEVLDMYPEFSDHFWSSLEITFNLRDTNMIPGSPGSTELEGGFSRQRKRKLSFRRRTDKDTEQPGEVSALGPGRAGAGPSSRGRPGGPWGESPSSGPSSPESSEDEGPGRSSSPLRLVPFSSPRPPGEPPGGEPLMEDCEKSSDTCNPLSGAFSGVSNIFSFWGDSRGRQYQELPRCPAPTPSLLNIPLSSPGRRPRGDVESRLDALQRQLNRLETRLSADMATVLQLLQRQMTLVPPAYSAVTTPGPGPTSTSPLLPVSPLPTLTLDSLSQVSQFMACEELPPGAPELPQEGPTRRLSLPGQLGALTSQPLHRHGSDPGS

This assay addresses human ether-à-go-go-related gene (hERG) potassium channel (human, UniProt Q12809). The assay is described as follows: primary screen, population patch clamp on CHO cells stably expressing hERG; higher = less effect of the substance.
In the case of `CCC(C)[C@H](NC(=O)NC1CCCc2ccccc21)C(=O)O` (stereo partly drawn), the “hERG current change (%, negative = inhibition) at 10uM” value stood at 20.6%.
`COc1cccc(NC(=O)CCN2C(=O)c3ccccc3Sc3ncccc32)c1`: the “hERG current change (%, negative = inhibition) at 10uM” value is 12.7%.
`CC(NC(=O)COC(=O)c1ccc(CO)cc1)C1CC2CCC1C2` (stereo not drawn): the “hERG current change (%, negative = inhibition) at 10uM” value came out at 7.65%.
As for `CNC(=O)CN(c1cc(C)ccc1OC)S(=O)(=O)c1ccc(C)cc1`, the “hERG current change (%, negative = inhibition) at 10uM” value is -0.703%.
With `O=C1N=C(N2CCN(c3ccccc3)CC2)S/C1=C/c1cccs1` the figure was -49.3%; with `Cc1cccc(CN2CCCC(C(=O)c3ccc4c(c3)OCO4)C2)n1` (stereo not drawn), -49.2%.
As for `O=C(c1cccs1)N1CCN(c2cc(Cl)ccc2Cl)CC1`, the “hERG current change (%, negative = inhibition) at 10uM” value was -33.8%.
Turning to `COc1ccc(OCC(O)CNc2ccc(Br)cc2)cc1` (stereo not drawn), the “hERG current change (%, negative = inhibition) at 10uM” value turned out to be 9.56%.
Turning to `O=C(c1ccc(F)cc1)N1CCC(c2ccccc2)C1` (stereo not drawn), the “hERG current change (%, negative = inhibition) at 10uM” value was 2.75%.
Consider `COCCNC(=O)CCc1nnc(Cc2ccc(-c3ccccc3)cc2)o1`, for which the “hERG current change (%, negative = inhibition) at 10uM” value is 14.5%.
For the molecule `COc1ccc(NC(=O)C/C(C)=N/NC(=O)c2ccco2)c([N+](=O)[O-])c1`, the “hERG current change (%, negative = inhibition) at 10uM” value was -33.9%.
In the case of `CCCNC(=O)c1ccc(N2CCC3(CC2)CC(c2cccc(Br)c2)=NO3)c(NC(=O)c2ccccc2)c1`, the “hERG current change (%, negative = inhibition) at 10uM” value worked out at -0.8%.
With `COc1ccc(CCNC(=O)C2CCCN(c3ncnc4c3nc3n4CCCCC3)C2)c(OC)c1` (stereo not drawn), the “hERG current change (%, negative = inhibition) at 10uM” value is -42.8%.
On to `Cc1ccc(CN2CCN(/N=C/c3ccc(C)s3)CC2)c(C)c1`, for which the “hERG current change (%, negative = inhibition) at 10uM” value was -5.96%.
With `O=C(COC(=O)C1CCN(C(=O)c2ccc(Cl)cc2)CC1)Nc1ccccc1F` the figure was -56.9%; with `CC(C)CNC(=O)c1cc([N+](=O)[O-])ccc1N1CCOCC1`, 4.47%; with `O=C1CSC(c2ccc(Cl)cc2)N1C1CCCCC1` (stereo not drawn), -14.4%.
For `COc1ccc(OC)c(NC(=O)COC(=O)c2c3c(nc4ccccc24)CCCC3)c1`, the “hERG current change (%, negative = inhibition) at 10uM” value was 1.03%.
Take `COc1ccc(Cl)cc1NC(=O)CN(C)C(=O)c1ccc(N2CCCCC2)c([N+](=O)[O-])c1`: the “hERG current change (%, negative = inhibition) at 10uM” value worked out at -18.8%.
For the molecule `COc1ccccc1NC(=O)CSc1ccc2nnc(-c3ccc(C)cc3)n2n1`, the “hERG current change (%, negative = inhibition) at 10uM” value is -26.6%.
For `N#Cc1ccc(OCC(=O)OCC(=O)Nc2cc(C(F)(F)F)ccc2N2CCOCC2)cc1`, the “hERG current change (%, negative = inhibition) at 10uM” value is given as -57.7%.
As to `COc1ccc(N2CCN(C(=O)CNS(=O)(=O)c3ccc(Br)s3)CC2)cc1`, the “hERG current change (%, negative = inhibition) at 10uM” value is listed as -27.6%.
Turning to `CCOc1ccccc1CN1CCN(CC2=Cc3cc(OC)ccc3OC2)CC1CCO` (stereo not drawn), the “hERG current change (%, negative = inhibition) at 10uM” value is recorded as -83.3%.
Regarding `Cc1ccc(CC2CC(=O)N(CCc3ccc4c(c3)OCO4)C2=O)cc1` (stereo not drawn), the “hERG current change (%, negative = inhibition) at 10uM” value is listed as 3.17%.
Take `c1ccc(C2Nc3ccccc3-c3nc4ccccc4n32)cc1` (stereo not drawn): the “hERG current change (%, negative = inhibition) at 10uM” value is listed as -18.1%.
`CC(=O)n1cc([C@H]2C=C(C(=O)N3CCOCC3)O[C@@H](OCc3ccc(CO)cc3)C2)c2ccccc21`: the “hERG current change (%, negative = inhibition) at 10uM” value is given as -55.2%.
Regarding `Cc1cccc(NC(=O)CCN2CCN(C/C=C/c3ccccc3)CC2)c1.Cl`, the “hERG current change (%, negative = inhibition) at 10uM” value is -74%.
With `CCOC(=O)c1ccc(NC(=S)NCCc2ccccc2)cc1`, the “hERG current change (%, negative = inhibition) at 10uM” value is recorded as 4.14%.
Turning to `CC1(C)CC(=O)c2c(Cc3ccccc3)noc2C1`, the “hERG current change (%, negative = inhibition) at 10uM” value was 12.1%.
Turning to `COc1ccc(CCNC(=O)c2ccccc2C(=O)NCCc2ccc(OC)c(OC)c2)cc1OC`, the “hERG current change (%, negative = inhibition) at 10uM” value was found to be 3.48%.
With `CN1CCN(CCCNC(=O)C2CCN(c3nnc(-n4cccc4)s3)CC2)CC1` the figure was 20.2%; with `Cc1cccc(-c2nnc(SCc3nc4ccccc4[nH]3)n2Cc2ccco2)c1`, -48.8%.
With `COc1ccc(NC(=O)c2oc3ccc(S(=O)(=O)N4CCOCC4)cc3c2C)cc1`, the “hERG current change (%, negative = inhibition) at 10uM” value amounted to 3.58%.
With `O=C(c1ccc(F)cc1)C1CCN(Cc2cn[nH]c2-c2ccc(F)cc2)CC1`, the “hERG current change (%, negative = inhibition) at 10uM” value is recorded as -75.2%.
With `CN(CCn1ccnc1)Cc1cn(Cc2ccccc2)nc1-c1ccc2c(c1)OCO2` the figure was -23.2%.
With `Cc1ccc(SCC2=NN(c3nc(C)cc(C)n3)C(=O)C2)cc1` the figure was -16%; with `Cc1oc(-c2cc(F)ccc2F)nc1CN1CCN(C)C(=O)[C@@H]1C`, 8.32%; with `COc1cc2c(cc1OC)C(C)N(S(=O)(=O)c1ccc(C)cc1)CC2` (stereo not drawn), -15%.
Regarding `O=C(O)c1cn(Cc2ccccc2)c2ccc(Cl)cc2c1=O`, the “hERG current change (%, negative = inhibition) at 10uM” value is recorded as -76.3%.
With `CCOC(=O)c1c(CN(C)C)n(-c2ccc(C)cc2)c2cc(Br)c(O)cc12` the figure was -35.8%; with `COc1cc(SC)ccc1C(=O)N1CCN(c2ccccc2F)CC1`, -33.8%.
On to `COC(=O)Cn1c(=O)c(=O)n(CC(=O)OC)c2ccccc21`, for which the “hERG current change (%, negative = inhibition) at 10uM” value is reported as 22.7%.
Take `Oc1ccc(Br)cc1CNc1cnc2ccccc2c1`: the “hERG current change (%, negative = inhibition) at 10uM” value was 16.4%.
As for `COc1ccc(CNC(=O)CN2CCN(c3ccc(F)cc3)CC2)cc1`, the “hERG current change (%, negative = inhibition) at 10uM” value is -39.1%.
In the case of `O=C(NCc1ccco1)/C(=C/c1cccnc1)NC(=O)c1cccc(Br)c1`, the “hERG current change (%, negative = inhibition) at 10uM” value is reported as -59.6%.
